Experimental findings from PubChem BioAssay (EPA / NIEHS) are described below.

Structures are written as SMILES. Results filed as inconclusive are left out. Activity calls are given as the source filed them. The calls were made as follows, unless noted: active = hit-call score of the fitted dose curve at least 0.9, where 1 is the maximum; inconclusive = response in the unintended direction; inactive = score below 0.9.

In general, AC50 refers to the midpoint of the concentration-response curve, whichever way the signal moves.

Read-out in test [1]: Intercellular Adhesion Molecule 1 (ICAM1), ICAM1 (gene 3383)
The test can be described thus: BSK_3C_ICAM1: BioMAP Diversity Plus: 3C Assay for Intercellular Adhesion Molecule 1 (ICAM1) Biomarker Activity (AID 2283003; active = hit-call score of the fitted dose curve at least 0.9, where 1 is the maximum; inactive = score below 0.9). Particulars: primary human endothelial cells (HUVEC); actives raise or lower the signal. Summed up:
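Using DMSO as baseline, bidirectional curve fitting was applied to ICAM-1 ELISA signals from HUVEC in the 3C system, measured 24 h after compound addition.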

Test [2] is described as follows: BSK_3C_Proliferation: Cell Proliferation Assessment in the BioMAP Diversity Plus: 3C Assay (AID 2283006; active = hit-call score of the fitted dose curve at least 0.9, where 1 is the maximum; inactive = score below 0.9;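 as to AC50: potency may reflect either rise or fall in cell number versus DMSO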). Particulars: primary human endothelial cells (HUVEC). Summed up:
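Measured here: sulforhodamine B (0.1%) staining of TCA-fixed sub-confluent umbilical vein endothelial cultures 48 h post-dosing, absorbance 560 nm. DMSO served as negative control and baseline; both signal gain and loss were modelled.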

In test [3] the target is Peroxisome proliferator-activated receptor gamma (Homo sapiens) (UniProt P37231). The test can be described thus: ATG_PPARg_TRANS: Attagene TRANS-FACTORIAL HepG2 Assay for human Peroxisome Proliferator-activated Receptor-gamma (PPARg) (AID 2283007). Summed up:
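HepG2 cells transiently transfected with multiplexed GAL4-UAS reporter units and exogenous chimeric NR-Gal4 proteins; reporter mRNA quantified after 24 h compound exposure by RT-PCR, fluorescent labelling, HpaI digestion and capillary electrophoresis; gain-of-signal fitted versus DMSO baseline.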

Test [4] has as its target Nuclear receptor subfamily 1 group I member 2 (Homo sapiens) (UniProt O75469). The test can be described thus: ATG_PXR_TRANS: Attagene TRANS-FACTORIAL HepG2 Assay for human Pregnane X Receptor (PXR) (AID 2283008). The procedure, abridged:
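HepG2 transfected (FuGene 6) with GAL4-UAS reporter units + PXR-Gal4 chimera; dosed 24 h. Total RNA → oligo(dT) RT → PCR → 6-FAM primer extension → HpaI cut → CE. Gain-of-signal vs DMSO.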

Read-out in test [5]: E-selectin (Homo sapiens) (UniProt P16581)
The test can be described thus: BSK_3C_Eselectin: BioMAP Diversity Plus: 3C Assay for Eselectin Biomarker Activity (AID 2283015; active = hit-call score of the fitted dose curve at least 0.9, where 1 is the maximum; inactive = score below 0.9;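 as to outcome: cell surface E-selectin protein quantified by ELISA 24 h after dosing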). Particulars: primary human endothelial cells (HUVEC); actives raise or lower the signal. The procedure, abridged:
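Endpoint derived by bidirectional fitting against DMSO vehicle; signal is ELISA-detected E-selectin from primary HUVEC at 24 h post-dosing, with parallel SRB staining (0.1% SRB, 560 nm) flagging cytotoxicity.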

Read-out in test [6]: Interleukin-1 alpha (IL1a), IL1A (gene 3552)
Put plainly: BSK_BE3C_IL1a: BioMAP Diversity Plus: BE3C Assay for Interleukin-1 alpha (IL1a) Biomarker Activity (AID 2283016; active = hit-call score of the fitted dose curve at least 0.9, where 1 is the maximum; inactive = score below 0.9). Particulars: primary human bronchial epithelial cells; actives raise or lower the signal. The procedure, abridged: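 Measured in human lung primary bronchial epithelial cells: IL-1a by ELISA at 24 h after dosing, with bidirectional fitting against DMSO.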

Read-out in test [7]: Monocyte Chemoattractant Protein-1 (MCP1), CCL2 (gene 6347)
The test can be described thus: BSK_3C_MCP1: BioMAP Diversity Plus: 3C Assay for Monocyte Chemoattractant Protein-1 (MCP1) Biomarker Activity (AID 2283017; active = hit-call score of the fitted dose curve at least 0.9, where 1 is the maximum; inactive = score below 0.9). Particulars: primary human endothelial cells (HUVEC); actives raise or lower the signal. The procedure, abridged:
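Using human vascular primary endothelium, researchers measured MCP-1 by ELISA 24 h after treatment, with DMSO serving as negative control for bidirectional fitting.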

Read-out in test [8]: Monocyte Chemoattractant Protein-1 (MCP1), CCL2 (gene 6347)
Put plainly: BSK_4H_MCP1: BioMAP Diversity Plus: 4H Assay for Monocyte Chemoattractant Protein-1 (MCP1) Biomarker Activity (AID 2283018; active = hit-call score of the fitted dose curve at least 0.9, where 1 is the maximum; inactive = score below 0.9). Particulars: primary human endothelial cells (HUVEC); actives raise or lower the signal. The procedure, abridged:
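Primary human umbilical vein endothelium is exposed to chemical for 24 h before MCP-1 is assayed by ELISA. Concentration-response fitted bidirectionally relative to DMSO.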

Read-out in test [9]: Human Leukocyte Antigen - DR isotype (HLADR), HLA-DRA (gene 3122)
Put plainly: BSK_3C_HLADR: BioMAP Diversity Plus: 3C Assay for Human Leukocyte Antigen - DR isotype (HLADR) Biomarker Activity (AID 2283019; active = hit-call score of the fitted dose curve at least 0.9, where 1 is the maximum; inactive = score below 0.9;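 as to outcome: ELISA of cell-surface HLA-DR on HUVEC 24 h after dosing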). Particulars: primary human endothelial cells (HUVEC); actives raise or lower the signal. Summed up:
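Compound added to primary HUVEC cultures, 24 h incubation, then HLA-DR determined by ELISA; endpoint derived by bidirectional fitting relative to DMSO negative control.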

Read-out in test [10]: Interleukin-8 (IL8), CXCL8 (gene 3576)
The test can be described thus: BSK_3C_IL8: BioMAP Diversity Plus: 3C Assay for Interleukin-8 (IL8) Biomarker Activity (AID 2283020; active = hit-call score of the fitted dose curve at least 0.9, where 1 is the maximum; inactive = score below 0.9). Particulars: primary human endothelial cells (HUVEC); actives raise or lower the signal. Summed up:
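Using DMSO-treated wells as the baseline, bidirectional curve fitting was applied to ELISA-measured IL-8 from human umbilical vein endothelial cultures sampled 24 h after compound addition.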

The target of test [11] is human RAR-related Orphan Receptor beta (RORb), RORB (gene 6096) (UniProt Q92753). The test can be described thus: ATG_RORb_TRANS: Attagene TRANS-FACTORIAL HepG2 Assay for human RAR-related Orphan Receptor beta (RORb) (AID 2283010). Summed up:
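Multiplexed transcription-factor reporter assay: HepG2 cells transiently carrying NR-Gal4/GAL4-UAS constructs, 24 h treatment, mRNA quantified by RT-PCR plus capillary electrophoresis fluorescence; activity scored as induction over DMSO.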

Test [12] has as its target human Retinoid X Receptor beta (RXRb), RXRB (gene 6257) (UniProt P28702). Put plainly: ATG_RXRb_TRANS: Attagene TRANS-FACTORIAL HepG2 Assay for human Retinoid X Receptor beta (RXRb) (AID 2283013). Summed up: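 After a 24 h incubation with test chemical, transfected HepG2 cells carrying NR-Gal4 fusions and GAL4-UAS reporter transcription units yield RNA whose reporter cDNA is FAM-labelled, HpaI-cut and sized by capillary electrophoresis; increases over DMSO are scored.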

For test [13], the target named is human Peroxisome Proliferator-activated Receptor delta (PPARd), PPARD (gene 5467) (UniProt Q03181). Put plainly: ATG_PPARd_TRANS: Attagene TRANS-FACTORIAL HepG2 Assay for human Peroxisome Proliferator-activated Receptor delta (PPARd) (AID 2283002). The procedure, abridged: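 HepG2 cells transiently transfected with GAL4-UAS multiplexed reporter units driven by exogenous chimeric NR-GAL4 proteins; 24 h compound exposure. Reporter mRNA measured by RT-PCR, 6-FAM primer extension, HpaI digestion and capillary electrophoresis; gain of signal fitted relative to DMSO.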
human Peroxisome Proliferator-activated Receptor delta (PPARd), PPARD (gene 5467), sequence (Q03181 whole entry, looked up, the tested form may be a part): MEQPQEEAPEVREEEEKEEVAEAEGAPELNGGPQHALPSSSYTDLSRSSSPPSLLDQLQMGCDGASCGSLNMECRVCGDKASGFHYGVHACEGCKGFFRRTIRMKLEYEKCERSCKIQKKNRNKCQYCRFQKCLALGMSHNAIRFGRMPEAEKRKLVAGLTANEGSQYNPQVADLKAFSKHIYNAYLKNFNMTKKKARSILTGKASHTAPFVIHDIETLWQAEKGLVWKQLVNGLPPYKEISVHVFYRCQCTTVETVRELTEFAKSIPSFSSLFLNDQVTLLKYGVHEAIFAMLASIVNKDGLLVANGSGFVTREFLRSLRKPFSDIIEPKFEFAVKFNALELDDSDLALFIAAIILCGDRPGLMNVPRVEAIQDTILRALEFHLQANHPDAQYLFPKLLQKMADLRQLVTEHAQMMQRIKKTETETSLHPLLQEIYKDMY

In test [14] the target is human RAR-related Orphan Receptor gamma (RORg), RORC (gene 6097) (UniProt P51449). The test can be described thus: ATG_RORg_TRANS: Attagene TRANS-FACTORIAL HepG2 Assay for human RAR-related Orphan Receptor gamma (RORg) (AID 2283011). The procedure, abridged:
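Chimeric RORg-Gal4 transactivation in transfected HepG2; 24 h exposure; RT-PCR/capillary electrophoresis readout of reporter mRNA, DMSO baseline.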

Test [15] addresses Retinoic acid receptor RXR-alpha (Homo sapiens) (UniProt P19793). Put plainly: ATG_RXRa_TRANS: Attagene TRANS-FACTORIAL HepG2 Assay for human Retinoid X Receptor alpha (RXRa) (AID 2283012). The procedure, abridged: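 Chimeric NR-GAL4 trans-activation in HepG2, 24 h treatment; reporter transcripts quantified by fluorescence on capillary electrophoresis, analysed for upward change from DMSO.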

Test [16] concerns the target human Thyroid Receptor alpha (THRa1), THRA (gene 7067) (UniProt P10827). Put plainly: ATG_THRa1_TRANS: Attagene TRANS-FACTORIAL HepG2 Assay for human Thyroid Receptor alpha (THRa1) (AID 2283014). Summed up:
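Measured here is mRNA from a GAL4-UAS reporter in transfected HepG2 cells carrying a Gal4-fused receptor, 24 h post-dose. DMSO served as negative control and baseline.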

Test [17] concerns the target human Retinoic Acid Receptor beta (RARb), RARB (gene 5915) (UniProt P10826). Put plainly: ATG_RARb_TRANS: Attagene TRANS-FACTORIAL HepG2 Assay for human Retinoic Acid Receptor beta (AID 2283004). Summed up:
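Fluorescent capillary-electrophoresis detection of GAL4-UAS reporter mRNA defines the endpoint, with induction over DMSO-treated wells scored as activity. Transiently transfected human hepatoma HepG2 cells expressing exogenous NR–Gal4 proteins are exposed to test chemicals for 24 h.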

Nuclear receptor subfamily 1 group I member 2 (Homo sapiens), sequence (O75469 whole entry, looked up, the tested form may be a part): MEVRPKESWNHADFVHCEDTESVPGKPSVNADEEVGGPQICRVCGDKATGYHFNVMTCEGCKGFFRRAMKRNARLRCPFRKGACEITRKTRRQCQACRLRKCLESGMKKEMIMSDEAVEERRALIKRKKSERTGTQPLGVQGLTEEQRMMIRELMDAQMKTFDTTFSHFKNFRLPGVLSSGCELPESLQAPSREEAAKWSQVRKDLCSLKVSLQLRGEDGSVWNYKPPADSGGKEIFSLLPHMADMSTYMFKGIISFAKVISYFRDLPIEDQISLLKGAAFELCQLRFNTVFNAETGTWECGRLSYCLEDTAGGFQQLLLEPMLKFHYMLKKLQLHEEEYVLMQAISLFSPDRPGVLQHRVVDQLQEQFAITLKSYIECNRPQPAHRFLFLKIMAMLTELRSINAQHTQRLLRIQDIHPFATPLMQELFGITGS
human Thyroid Receptor alpha (THRa1), THRA (gene 7067), sequence (P10827 whole entry, looked up, the tested form may be a part): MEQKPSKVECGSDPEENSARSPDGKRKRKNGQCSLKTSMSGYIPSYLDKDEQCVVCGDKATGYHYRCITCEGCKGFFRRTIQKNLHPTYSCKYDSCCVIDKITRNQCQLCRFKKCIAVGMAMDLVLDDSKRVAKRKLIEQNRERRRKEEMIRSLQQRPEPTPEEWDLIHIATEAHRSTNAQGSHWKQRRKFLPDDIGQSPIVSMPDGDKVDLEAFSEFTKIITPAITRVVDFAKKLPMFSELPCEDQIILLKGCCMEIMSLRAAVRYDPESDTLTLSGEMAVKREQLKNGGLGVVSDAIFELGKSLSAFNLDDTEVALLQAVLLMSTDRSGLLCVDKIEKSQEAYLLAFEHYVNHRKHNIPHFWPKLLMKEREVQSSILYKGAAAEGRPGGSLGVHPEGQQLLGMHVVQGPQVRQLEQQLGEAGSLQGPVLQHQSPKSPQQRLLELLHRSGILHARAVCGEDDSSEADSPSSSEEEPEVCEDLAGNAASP
Retinoic acid receptor RXR-alpha (Homo sapiens), sequence (P19793 whole entry, looked up, the tested form may be a part): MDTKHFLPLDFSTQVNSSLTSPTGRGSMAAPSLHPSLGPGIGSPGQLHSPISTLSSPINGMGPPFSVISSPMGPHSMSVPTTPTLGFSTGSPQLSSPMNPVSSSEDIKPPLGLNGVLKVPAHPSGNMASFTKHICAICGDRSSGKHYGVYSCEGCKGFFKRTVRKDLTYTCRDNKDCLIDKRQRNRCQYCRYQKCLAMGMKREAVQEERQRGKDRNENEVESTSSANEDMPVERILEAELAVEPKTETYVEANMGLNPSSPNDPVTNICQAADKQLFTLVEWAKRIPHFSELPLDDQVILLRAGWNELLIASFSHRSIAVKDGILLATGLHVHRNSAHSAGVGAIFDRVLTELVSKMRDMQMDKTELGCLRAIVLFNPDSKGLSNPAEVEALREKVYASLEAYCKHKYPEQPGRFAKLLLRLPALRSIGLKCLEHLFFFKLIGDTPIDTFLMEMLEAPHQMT
Peroxisome proliferator-activated receptor gamma (Homo sapiens), sequence (P37231 whole entry, looked up, the tested form may be a part): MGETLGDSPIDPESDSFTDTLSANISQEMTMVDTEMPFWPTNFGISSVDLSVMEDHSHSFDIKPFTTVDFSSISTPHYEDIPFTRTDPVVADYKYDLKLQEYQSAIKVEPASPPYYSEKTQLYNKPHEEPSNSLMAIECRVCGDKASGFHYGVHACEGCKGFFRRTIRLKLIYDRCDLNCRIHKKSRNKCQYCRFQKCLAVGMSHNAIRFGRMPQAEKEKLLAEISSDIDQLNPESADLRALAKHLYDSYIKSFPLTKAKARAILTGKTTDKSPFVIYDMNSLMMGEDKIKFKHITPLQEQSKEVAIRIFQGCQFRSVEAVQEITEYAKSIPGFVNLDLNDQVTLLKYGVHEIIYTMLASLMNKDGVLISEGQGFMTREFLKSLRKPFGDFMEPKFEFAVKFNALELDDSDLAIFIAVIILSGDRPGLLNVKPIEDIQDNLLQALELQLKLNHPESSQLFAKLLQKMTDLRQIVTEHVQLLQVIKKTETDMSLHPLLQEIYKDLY
human Retinoid X Receptor beta (RXRb), RXRB (gene 6257), sequence (P28702 whole entry, looked up, the tested form may be a part): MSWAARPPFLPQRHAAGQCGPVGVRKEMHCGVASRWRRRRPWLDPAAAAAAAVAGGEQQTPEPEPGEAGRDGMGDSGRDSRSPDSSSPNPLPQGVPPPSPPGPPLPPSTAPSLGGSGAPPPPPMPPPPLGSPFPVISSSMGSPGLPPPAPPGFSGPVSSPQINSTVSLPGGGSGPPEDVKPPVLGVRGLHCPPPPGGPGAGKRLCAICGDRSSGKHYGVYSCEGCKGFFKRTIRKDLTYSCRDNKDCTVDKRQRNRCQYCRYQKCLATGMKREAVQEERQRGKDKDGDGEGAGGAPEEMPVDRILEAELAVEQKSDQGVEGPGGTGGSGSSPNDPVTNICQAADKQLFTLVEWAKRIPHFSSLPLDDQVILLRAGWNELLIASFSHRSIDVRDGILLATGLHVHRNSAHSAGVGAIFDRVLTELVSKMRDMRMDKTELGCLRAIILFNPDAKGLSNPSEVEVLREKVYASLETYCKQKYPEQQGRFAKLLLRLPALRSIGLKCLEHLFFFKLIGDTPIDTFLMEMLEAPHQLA
E-selectin (Homo sapiens), sequence (P16581 whole entry, looked up): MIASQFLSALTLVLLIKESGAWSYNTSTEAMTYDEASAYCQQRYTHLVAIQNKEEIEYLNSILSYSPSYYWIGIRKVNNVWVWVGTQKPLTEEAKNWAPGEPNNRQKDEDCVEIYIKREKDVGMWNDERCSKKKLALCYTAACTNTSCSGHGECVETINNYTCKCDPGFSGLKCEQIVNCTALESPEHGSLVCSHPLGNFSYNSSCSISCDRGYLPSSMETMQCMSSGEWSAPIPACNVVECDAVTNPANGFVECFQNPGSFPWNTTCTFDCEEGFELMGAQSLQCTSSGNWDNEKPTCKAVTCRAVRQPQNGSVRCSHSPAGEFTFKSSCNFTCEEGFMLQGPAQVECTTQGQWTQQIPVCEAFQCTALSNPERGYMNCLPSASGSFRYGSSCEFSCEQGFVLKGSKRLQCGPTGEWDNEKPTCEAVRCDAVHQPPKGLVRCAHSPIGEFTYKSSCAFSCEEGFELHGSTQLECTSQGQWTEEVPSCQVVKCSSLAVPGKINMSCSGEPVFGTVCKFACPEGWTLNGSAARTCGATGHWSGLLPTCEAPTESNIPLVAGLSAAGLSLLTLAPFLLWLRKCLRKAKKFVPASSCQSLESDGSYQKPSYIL
human RAR-related Orphan Receptor beta (RORb), RORB (gene 6096), sequence (Q92753 whole entry, looked up, the tested form may be a part): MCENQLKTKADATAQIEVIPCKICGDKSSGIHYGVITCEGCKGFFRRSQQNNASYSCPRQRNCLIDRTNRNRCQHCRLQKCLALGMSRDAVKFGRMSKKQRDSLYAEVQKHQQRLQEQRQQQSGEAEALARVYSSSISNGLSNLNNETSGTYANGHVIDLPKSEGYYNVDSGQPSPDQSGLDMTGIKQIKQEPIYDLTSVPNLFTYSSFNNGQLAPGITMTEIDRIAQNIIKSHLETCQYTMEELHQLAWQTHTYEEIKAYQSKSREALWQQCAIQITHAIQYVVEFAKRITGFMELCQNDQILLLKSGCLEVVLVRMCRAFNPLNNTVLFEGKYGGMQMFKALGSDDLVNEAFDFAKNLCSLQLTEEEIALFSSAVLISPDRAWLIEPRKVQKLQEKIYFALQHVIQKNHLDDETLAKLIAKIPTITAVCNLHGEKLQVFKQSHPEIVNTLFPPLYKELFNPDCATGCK
human RAR-related Orphan Receptor gamma (RORg), RORC (gene 6097), sequence (P51449 whole entry, looked up, the tested form may be a part): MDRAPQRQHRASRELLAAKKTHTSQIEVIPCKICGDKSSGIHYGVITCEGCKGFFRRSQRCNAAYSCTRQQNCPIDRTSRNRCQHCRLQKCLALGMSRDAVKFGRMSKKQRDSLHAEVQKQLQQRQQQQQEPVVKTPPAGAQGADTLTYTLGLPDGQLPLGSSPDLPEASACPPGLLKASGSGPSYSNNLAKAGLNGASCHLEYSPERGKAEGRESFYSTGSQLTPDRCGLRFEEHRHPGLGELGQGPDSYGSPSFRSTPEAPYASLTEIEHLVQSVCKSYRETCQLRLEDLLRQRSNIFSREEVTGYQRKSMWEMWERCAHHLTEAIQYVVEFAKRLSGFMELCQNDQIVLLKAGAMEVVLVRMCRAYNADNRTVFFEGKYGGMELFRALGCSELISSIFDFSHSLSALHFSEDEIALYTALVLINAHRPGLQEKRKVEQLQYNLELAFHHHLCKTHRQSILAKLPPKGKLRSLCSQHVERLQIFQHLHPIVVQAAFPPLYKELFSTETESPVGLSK
human Retinoic Acid Receptor beta (RARb), RARB (gene 5915), sequence (P10826 whole entry, looked up, the tested form may be a part): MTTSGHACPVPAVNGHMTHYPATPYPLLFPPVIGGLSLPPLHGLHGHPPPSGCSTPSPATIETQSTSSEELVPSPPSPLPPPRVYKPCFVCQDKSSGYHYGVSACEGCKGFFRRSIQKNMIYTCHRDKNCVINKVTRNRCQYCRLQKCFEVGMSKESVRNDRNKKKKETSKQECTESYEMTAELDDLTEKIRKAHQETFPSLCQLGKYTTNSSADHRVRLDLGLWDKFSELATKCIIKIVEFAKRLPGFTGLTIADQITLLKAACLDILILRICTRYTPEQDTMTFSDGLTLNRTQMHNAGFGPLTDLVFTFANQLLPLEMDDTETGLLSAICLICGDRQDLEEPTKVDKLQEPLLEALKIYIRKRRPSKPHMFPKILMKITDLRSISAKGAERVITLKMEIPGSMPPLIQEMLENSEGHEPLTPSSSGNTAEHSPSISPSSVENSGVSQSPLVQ

As for `O=[N+]([O-])c1cc(C(F)(F)F)ccc1Cl`, the outcome in test [1], in test [2], in test [3], in test [4], in test [5] and in test [6] was inactive. For the same compound, the result in test [7], in test [8], in [9] and in test [10] was inactive.

For `CCCCCCCCCCCCCCCCCC(=O)OCC(CC)CCCC` (stereo not given), the outcome in test [1], in test [2], in test [11], in test [12], in [5] and in test [6] was inactive. The outcome in test [7], in test [8], in test [9] and in test [10] was inactive.

Consider `CC(=O)Nc1ccc(C)cc1C`, for which the call in test [13], in [4], in [11], in [14], in test [15] and in test [16] was inactive.

Regarding `CC(=O)/C=C/C1=C(C)CCCC1(C)C`, the result in test [1], in [2], in test [15], in [16], in test [5] and in test [6] was inactive. The outcome in test [7], in test [8], in test [9] and in test [10] was inactive. Moreover, the AC50 in test [3] was 21.1 µM (active); in test [4], 2.3 µM (active); in test [12], 80 µM (active).

Take `COc1cccc(OC)c1`: the compound was classed as inactive in [13], in [3] and in test [14].

As for `CN(CCOc1ccc(CC2SC(=O)NC2=O)cc1)c1ccccn1` (stereo not given), the result in test [1], in test [15], in [12], in [16] and in [10] was inactive. Further, the half-maximal activity concentration (AC50) in test [2] is 7.9 µM (active); in test [4], 5.11 µM (active); in [5] it was 3.97 µM (active); in test [6], 3.97 µM (active); in test [7] it was 113 nM (active); in [8], 3.97 µM (active). In addition, the AC50 in [9] is 9.42 µM (active).

On to `CCCCCCCCCCN`, for which the outcome in [13], in test [15] and in test [12] was inactive.

`COC(=O)C1=C(C)NC(C)=C(C(=O)OCCN(C)Cc2ccccc2)C1c1cccc([N+](=O)[O-])c1` (stereo not given): the outcome in [13] and in test [15] was inactive. Moreover, the AC50 in test [3] is 27.7 µM (active).

Consider `CSc1nc(NC2CC2)nc(NC(C)(C)C)n1`, for which the compound was called inactive in [13] and in [16]. Further, the figures for the AC50 in test [3], in [4] and in test [12] were 31.9 µM (active), 1.05 µM (active) and 22.7 µM (active), respectively.

In the case of `FC1(F)C(F)(F)C(F)(F)C2(F)C(F)(C1(F)F)C(F)(F)C(F)(F)C1(F)C(F)(F)C(F)(F)C(F)(F)C(F)(F)C12F` (stereo not given), the outcome in test [13], in test [4] and in test [16] was inactive.

Take `CC1(C)[C@H](C(=O)OCc2cccc(Oc3ccccc3)c2)[C@@H]1C=C(Cl)Cl`: the compound was called inactive in test [13], in test [4] and in test [16].

With `COc1cc(C=O)ccc1OC(=O)C(C)C`, the result in [1], in test [17], in test [2], in test [3], in test [4] and in test [11] was inactive. In addition, the compound was called inactive in [15], in test [12], in [16], in [5], in test [6] and in test [7]. For the same compound, the outcome in test [8], in [9] and in [10] was inactive.

Take `CCCC1CCC(=O)O1` (stereo not given): the result in test [13], in test [4], in test [11] and in test [15] was inactive.
